Measured values: PubChem BioAssay (EPA / NIEHS)
Calls of active or inactive are those of the source. How the source made its calls: active means hit-call score of the fitted dose curve at least 0.9, where 1 is the maximum; inactive means score below 0.9. Peptide text beside a SMILES is read from it.

assay: ATG_BRE_CIS: Attagene CIS-FACTORIAL HepG2 Assay for human Bone Morphogenetic Protein (BMP) Response Element (BRE) (AID 2282933); conditions: HepG2 BMP response element reporter, Attagene transcription factor profiling; actives raise or lower the signal
Protocol: ATG_CIS is a cell-based, multiplexed-readout assay that uses HepG2, a human liver cell line, with measurements taken at 24 hours after chemical dosing in a 24-well plate.ATG_BRE_CIS is one of 52 assay component(s) measured or calculated from the ATG_CIS assay. It is designed to make measurements of mRNA induction, a form of inducible reporter, as detected with fluorescence intensity signals by Reverse transcription polymerase chain reaction (RT-PCR) and Capillary electrophoresis technology.Data from the assay component ATG_BRE_CIS was analyzed into 1 assay endpoint. This assay endpoint, ATG_BRE_CIS, was analyzed with bidirectional fitting relative to DMSO as the negative control and baseline of activity. Using a type of inducible reporter, measures of mRNA for gain or loss-of-signal activity can be used to understand the reporter gene at the transcription factor-level as they relate to the gene SMAD1. Furthermore, this assay endpoint can be referred to as a primary readout, because this assay has produced multiple assay endpoints where this one serves a reporter gene function. To generalize the intended target to other relatable targets, this assay endpoint is annotated to the dna binding intended target family, where the subfamily is Smad protein.
Human liver HepG2 cells are transiently transfected with multiple reporter transcription units (MRTUs) in 6-well plates using FuGene 6 reagent (Roche; 3 ml FuGene/1 mg DNA). The MRTU constructs are regulated by a cis-regulating element (promoter). […] A major difference between the CIS and TRANS system is that in CIS activities of endogenous TFs are measured, whereas the TRANS assay evaluates changes in activities of exogenous, chimeric NR-Gal4 proteins. […] At the end of 24 hour incubation, total RNA was isolated using TriZol reagent (Invitrogen). The isolated RNA is then reverse-transcribed using oligo(dT) primer and Mo-MLV reverse transcriptase (Invitrogen) with DNAse I (Ambion) treatment for 30 min. The one-tenth of the produced cDNA was amplified by PCR using Taq DNA polymerase (Invitrogen) and two reporter sequence-specific primers. The PCR products were fluorescently labeled by primer extension with 6-arboxyfluorescein (6-FAM) 5'-labeled reporter sequence-specific primer (2 min at 95 C, 20 s at 68 C and 10 min at 72 C) and these products were digested with 5U of HpaI (New England Biolabs) for 2h at 37 C. The fragments were purified using Qiaquick PCR columns (Qiagen), analyzed on an ABI 3130xL genetic analyzer (Applied Biosystems) with peak positions identified by using a set of X-rhodamine (ROX)-labeled MapMarker1000 molecular weight standards (BioVentures). The raw capillary electrophoresis data was processed using Attagraph software (Attagene).

SMILES | outcome | AC50
CCC(C)C(=O)OC (stereo not given) | inactive | –
CCCCC1C(=O)N(c2ccccc2)N(c2ccccc2)C1=O | inactive | –
CC1OC(=O)C(C)OC1=O (stereo not given) | inactive | –
COc1cc(C)ccc1O | inactive | –
CCCCCC(=O)OCC | inactive | –
CCCCCCCCCCCCC | inactive | –
COC(=O)CC(C)CCC=C(C)C (stereo not given) | inactive | –
CC(C)COC(=O)CC(C(=O)OCC(C)C)S(=O)(=O)O (stereo not given) | inactive | –
CC(C)c1cccc(C(C)C)c1N | inactive | –
CCN1CN(CC)CN(CC)C1 | inactive | –
COC(=O)[C@H](Cc1ccccc1)NC(=O)[C@@H](N)CC(=O)O (H-Asp-Phe-OMe) | inactive | –
COc1ccc(C(=O)c2ccccc2)c(O)c1 | – | 158 µM (active)
CCCCOCC(C)O (stereo not given) | inactive | –
CCCCCC[C@@H](O)C/C=C\CCCCCCCC(=O)OCC(O)CO (stereo not given in full) | inactive | –
CCCC(CC)c1ccccc1 (stereo not given) | inactive | –
CC1=C(O)C(=O)C(C)O1 (stereo not given) | inactive | –
[Cl][Eu]([Cl])[Cl] | inactive | –
O=C(O)C(F)(F)C(F)(F)C(F)(F)C(F)(F)C(=O)O | inactive | –
CC(C)[N+](C)(CCOC(=O)C1c2ccccc2Oc2ccccc21)C(C)C | inactive | –
O=C(O)c1cc(O)c2ccccc2c1O | inactive | –

SMILES | outcome | AC50
CCCCc1ccc(Cl)cc1 | inactive | –
CCCCCCCCCC[N+](C)(CCCCCCCCCC)CCC[Si](OC)(OC)OC | inactive | –
C=C[Si](OCCOC)(OCCOC)OCCOC | inactive | –
CCCC/C=C/C=C\C=O | inactive | –
Cc1c(C(=O)c2c[nH]n(C)c2=O)ccc(S(C)(=O)=O)c1C1=NOCC1 | inactive | –
CCCCCCOC(=O)CCCCC(=O)OCCCCCC | inactive | –
CCC1COC(=O)O1 (stereo not given) | inactive | –
CC1(C)C(=O)N(CO)C(=O)N1CO | inactive | –
C1CNCCN1 | inactive | –
CCCCOC(=O)C(C)CC (stereo not given) | inactive | –
CCCC1CCCC(=O)O1 (stereo not given) | inactive | –
CCCCCCCCCCCCc1ccc(O)cc1 | inactive | –
CC1=CCC2CC1C2(C)C (stereo not given) | inactive | –
C/C=C/C=C/CCCCCCCO | – | 156 µM (active)
Cc1cc(=O)[nH]c(=O)[nH]1 | inactive | –
Cc1noc(NS(=O)(=O)c2ccc(N)cc2)c1C | inactive | –
CCc1cccc(C)c1N(C(=O)CS(=O)(=O)O)C(C)COC (stereo not given) | inactive | –
C=C(C)[C@@H]1CC=C(C)CC1 | inactive | –
CC=C(C)C=CC=C(C)C | inactive | –
CCCSSCCC | inactive | –
